Screening results deposited in PubChem BioAssay by several laboratories.
PABP polyA inh = PABP poly(A) RNA binding inhibitors, primary screen, biochemical, fluorescence polarization, uHTS; Polyadenylate-binding protein 1 (Homo sapiens), P11940; inhibition, % at 35 µM; hit rate 1% among 290,000;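 note: calls also rest on retests at 20 µM and on dose response follow-up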
PABP1 MLLE inh = inhibitors of PABP1 MLLE–PAM2 peptide binding, primary screen, biochemical, fluorescence polarization, FITC-PAM2, GST-MLLE | Polyadenylate-binding protein 1 (Homo sapiens), P11940 | inhibition, % at 20 µM | hit rate 0.36% among 360,000 | AID 588489, 2011; in the data active = inhibition above about 35%, passing the limit was not always enough
PERK inhibitor = block of dimerizer-induced PERK translation repression, primary screen, PERK inhibitor project, CHO PERK-DD cells, SEAP luminescence, HTS | Eukaryotic translation initiation factor 2-alpha kinase 3 (Homo sapiens), Q9NZJ5 | CHO PERK-DD fusion, SEAP luminescence translation reporter | inhibition, % at 5.6 µM | hit rate 0.17% among 220,000;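 active = inhibition above the mean inhibition of all tested compounds plus 3 SD, set separately per screening campaign, cut at about 2.9% in these data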;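 note: PERK kinase domain activated by AP20187 dimerizer at 100 nM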
eIF4E-4G inh = eIF4E–eIF4G protein interaction inhibitors, primary screen, biochemical, uHTS, TR-FRET, eIF4GI fragment | TR-FRET eIF4E-eIF4GI(517-606) binding, 2 h | inhibition, % at 21.7 µM | hit rate 0.37% among 220,000 | AID 782, 2007;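 active = inhibition above about 30%, limit read from the data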
Target sequence (P63073 whole entry, looked up, the tested form may be a part): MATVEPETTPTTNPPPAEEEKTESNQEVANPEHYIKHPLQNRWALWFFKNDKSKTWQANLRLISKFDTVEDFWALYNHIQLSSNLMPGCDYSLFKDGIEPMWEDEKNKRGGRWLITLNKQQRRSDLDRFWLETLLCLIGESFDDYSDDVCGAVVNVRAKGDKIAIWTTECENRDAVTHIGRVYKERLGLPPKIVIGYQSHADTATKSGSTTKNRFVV
Target sequence (Q04637 whole entry, looked up, the tested form may be a part): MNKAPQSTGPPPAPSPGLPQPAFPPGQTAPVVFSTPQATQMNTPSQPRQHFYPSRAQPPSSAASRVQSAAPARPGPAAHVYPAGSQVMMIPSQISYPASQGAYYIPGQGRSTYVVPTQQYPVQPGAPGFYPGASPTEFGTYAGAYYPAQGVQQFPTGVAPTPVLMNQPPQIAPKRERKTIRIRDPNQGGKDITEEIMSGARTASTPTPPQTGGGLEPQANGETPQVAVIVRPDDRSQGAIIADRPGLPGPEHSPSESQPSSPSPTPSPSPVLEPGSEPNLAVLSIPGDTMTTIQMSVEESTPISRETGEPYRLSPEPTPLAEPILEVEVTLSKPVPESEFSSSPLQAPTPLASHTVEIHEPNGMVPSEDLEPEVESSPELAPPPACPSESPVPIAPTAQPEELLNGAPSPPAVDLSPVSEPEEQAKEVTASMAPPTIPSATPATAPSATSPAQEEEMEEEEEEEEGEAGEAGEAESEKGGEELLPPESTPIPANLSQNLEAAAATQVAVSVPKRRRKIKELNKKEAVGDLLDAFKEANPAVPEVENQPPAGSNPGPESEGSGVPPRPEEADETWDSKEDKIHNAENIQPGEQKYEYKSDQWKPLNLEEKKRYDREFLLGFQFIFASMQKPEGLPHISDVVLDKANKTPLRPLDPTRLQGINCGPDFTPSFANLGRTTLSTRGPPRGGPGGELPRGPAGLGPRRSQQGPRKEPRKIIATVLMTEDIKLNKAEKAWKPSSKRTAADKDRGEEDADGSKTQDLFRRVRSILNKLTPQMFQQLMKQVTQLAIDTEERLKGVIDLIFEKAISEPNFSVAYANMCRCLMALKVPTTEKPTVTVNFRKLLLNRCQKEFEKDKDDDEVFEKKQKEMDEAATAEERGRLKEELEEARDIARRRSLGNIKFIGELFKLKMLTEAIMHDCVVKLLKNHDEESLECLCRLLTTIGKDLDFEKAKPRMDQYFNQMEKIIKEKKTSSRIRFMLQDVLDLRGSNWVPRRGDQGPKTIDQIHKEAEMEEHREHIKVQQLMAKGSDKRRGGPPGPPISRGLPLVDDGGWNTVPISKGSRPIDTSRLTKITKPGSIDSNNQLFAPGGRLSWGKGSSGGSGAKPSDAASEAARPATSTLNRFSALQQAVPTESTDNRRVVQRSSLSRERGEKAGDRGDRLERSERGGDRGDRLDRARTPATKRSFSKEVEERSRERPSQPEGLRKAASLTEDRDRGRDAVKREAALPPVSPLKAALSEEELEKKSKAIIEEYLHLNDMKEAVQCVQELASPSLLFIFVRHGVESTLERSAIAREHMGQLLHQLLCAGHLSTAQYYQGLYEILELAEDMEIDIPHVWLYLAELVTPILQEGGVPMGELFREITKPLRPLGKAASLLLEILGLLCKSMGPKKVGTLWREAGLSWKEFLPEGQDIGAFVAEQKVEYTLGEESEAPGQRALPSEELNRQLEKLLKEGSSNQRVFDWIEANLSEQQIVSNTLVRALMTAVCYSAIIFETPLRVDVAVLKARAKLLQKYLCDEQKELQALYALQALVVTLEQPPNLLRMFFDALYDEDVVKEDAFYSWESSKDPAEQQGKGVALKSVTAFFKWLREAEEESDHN
M18AAP inhibitor = PfM18AAP inhibitors, malaria aminopeptidase, primary screen, biochemical, QFRET, recombinant enzyme | M18 aspartyl aminopeptidase (Plasmodium falciparum 3D7) | H-Glu-NHMec fluorogenic cleavage | inhibition, % at 7.35 µM | hit rate 1.2% among 290,000 | AID 1822, 2009;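 active = inhibition above the campaign mean inhibition over all tested compounds plus 3 SD, cut at about 28% in these data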
eIF4H inh = human eIF4H binding inhibitors, primary screen, translation initiation inhibitor project, biochemical, uHTS, fluorescence polarization. Eukaryotic translation initiation factor 4H (Homo sapiens), Q15056. eIF4H fluorescence polarization binding assay. inhibition, % at 35 µM. hit rate 0.94% among 290,000;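 note: calls also rest on retests at 20 µM and on dose response follow-up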
Numbers stand for hits; i = inactive; ? = inconclusive; nt = no result given; + = active, no number; [ ] = another dose, or the depositor's remark. Hits are enriched below; roughly 2.4% of the tested compounds scored in any of these assays. Unless noted, the rule behind the calls is not given here.

SMILES	PABP polyA inh	PABP1 MLLE inh	PERK inhibitor	eIF4E-4G inh	M18AAP inhibitor	eIF4H inh
Cc1ccc(/C=N/Nc2ccc3c(C(F)(F)F)cc(C(F)(F)F)nc3n2)cc1	i	i	i	i	i	i
O=C(O)[C@@H](c1ccccc1)N1Cc2ccccc2C1=O	i	i	i	90	i	i
CC(C)n1nc(C(=O)Oc2cccc(Cl)c2Cl)c2ccccc2c1=O	60	i	i	i	i	3.7
Cc1cccc(C)c1NC(=O)CN(C)C(=O)c1cccc(S(=O)(=O)N2CCN(c3ccccc3)CC2)c1	42.3	i	nt	nt	i	i
COC(=O)c1c(NC(=O)CCC(=O)O)sc2c1CCCCC2	i	i	i	i	i	i
Nc1c(C(=O)c2ccccc2)sc2snc(SCC(=O)c3ccccc3)c12	i	i	i	i	31	i
CCc1ccc(CN(C)C(=O)CC2C(=O)NCCN2Cc2ccoc2)cc1 (centres undefined)	i	i	i	i	i	i
COc1cc(NS(=O)(=O)c2cccc3nsnc23)c(C(=O)O)cc1OC	i	i	i	i	i	i
O=C(CSc1nc2[nH]ncc2c(=O)n1-c1ccccc1)N1CCCCCC1	i	nt	i	i	34.4	i
CCC(C)c1ccc(C(CC)NC(=O)C2CCCO2)cc1 (centres undefined)	i	i	nt	nt	i	i
COc1cc(NS(=O)(=O)c2ccc(NC(=S)NC(=O)c3sc4cc(F)ccc4c3Cl)cc2)nc(OC)n1	i	41	i	i	i	i
COc1ccc(OC)c(C2CC(=O)N3CN(c4ccccc4F)CSC3=C2C#N)c1 (centres undefined)	i	i	i	i	28.3	i
Nc1nc(N=Nc2ccc(O)cc2)cc(=O)[nH]1	nt	52	nt	nt	nt	nt
O=C(NC(=S)Nc1ccc(C(=O)N2CCOCC2)cc1)c1ccc([N+](=O)[O-])cc1	i	44	i	i	i	i
COc1ccc(/C(N)=N/OC(=O)c2ccco2)cc1OC	i	i	i	i	i	i
CCC1(c2ccccc2)NC(=S)N(c2ccc(C)c(C)c2)N1 (centres undefined)	i	i	i	52	i	i
Cc1ccc2nc(Cl)c(C3CC(c4cccs4)=NN3C(=O)CCCC(=O)O)cc2c1 (centres undefined)	i	i	i	i	i	i
COCc1nnc(NS(=O)(=O)c2c(C)cc(C)cc2C)s1	i	i	i	i	i	i
O=C1CCCN1CCCNCC(=O)N1c2ccccc2Sc2ccccc21	i	i	i	i	i	i
CC1CN(C(=O)c2ccc(NS(=O)(=O)c3ccc(C(C)(C)C)cc3)cc2)CC(C)O1 (centres undefined)	i	i	nt	nt	i	i
Cc1ccc(C)c(S(=O)(=O)C(C#N)c2nc3ccccc3nc2N2CCCC2)c1 (centres undefined)	?	i	i	i	i	?
Cc1ccc(O)c(NC(=S)NC(=O)/C=C/c2ccccc2)c1	i	41.0	nt	nt	i	i
c1csc(-c2ccn[nH]2)c1	i	i	i	i	i	i
O=C1C(Cl)=C(N2CCCCC2)C(=O)C(Cl)=C1c1cnc(N2CCCCC2)s1	i	48	i	37[fluorescence artefact?]	i	?
CCOc1cc([C@@H]2C[C@H]3CN(c4ccccc4)C(=O)[C@]34CCCN24)ccc1OC	i	i	i	i	i	57
SMILES	PABP polyA inh	PABP1 MLLE inh	PERK inhibitor	eIF4E-4G inh	M18AAP inhibitor	eIF4H inh
Cc1ccc(C)c(NC(=O)CSc2ccc(-c3cccs3)nn2)c1	120.4	i	i	i	i	21.6
COc1ccc2[nH]c3c(c2c1)CCN1C(=O)C(CC(=O)NCc2ccco2)C[C@H](C(=O)N2CCCCC2)[C@@]31CCc1ccccc1 (some centres undefined)	nt	i	nt	nt	nt	nt
O=C1c2ccccc2C(=O)N1CCCOCc1c[nH]c(=O)[nH]c1=O	i	i	i	i	i	i
O=c1[nH]cc(COCC(F)CCl)c(=O)[nH]1 (centres undefined)	i	i	i	97	i	i
O=C(Nc1ccccc1Cl)OCC#CCOC(=O)Nc1ccccc1Cl	nt	i	nt	nt	nt	nt
O=C(NNC(=S)Nc1ccc(OC(F)F)cc1)c1cc2c(s1)CCCC2	i	i	i	i	i	i
Cc1ccc2c(c1)N1C(=O)c3ccccc3C1C1=C(CC(C)(C)CC1=O)N2 (centres undefined)	i	i	i	i	i	+
CC1(C)Cc2c(sc3ncnc(NN)c23)CO1	i	i	nt	nt	30	i
CNC(=O)c1ccc(C)c(NC(=O)C2=C(C)OCCS2)c1	i	i	nt	nt	i	i
CCc1ccccc1NC(=O)CC1SCCNC1=O (centres undefined)	i	i	i	i	i	i
CS(=O)(=O)C1=NN2C(=N)/C(=C\c3ccc(OC(=O)c4ccco4)cc3)C(=O)N=C2S1	i	i	nt	nt	i	i
COC(=O)c1ccc(CSc2nc3ccc(Cl)cc3[nH]2)o1	i	nt	i	i	i	i
Nc1nnc(CC(=O)N2CCCCC2)s1	i	i	i	46	i	i
O=c1nc(N/N=C/c2ccccn2)cn[nH]1	i	i	i	i	49	i
O=C(NC(=S)NNC(=O)c1ccccc1[N+](=O)[O-])c1ccccc1	i	i	i	i	i	i
COc1ccccc1C(=O)NNC(=O)c1ccc(NC(=O)C(C)C)cc1	i	i	i	i	i	i
O=C(NCCCO)Nc1ccc2nc(-c3ccco3)c(-c3ccco3)nc2c1	?	nt	i	48	i	?
COc1ccc(S(=O)(=O)C(C#N)c2nc3ccccc3nc2N2CCCCC2)cc1 (centres undefined)	103.1	i	i	i	i	97.2
Cc1cccc(C)c1NC(=O)CSc1nnc(-c2ccco2)c(-c2ccco2)n1	80	i	i	i	i	100
CC(=O)c1ccc(O)c(CSc2nncn2C)c1	i	i	i	i	i	i
COc1ccc2nc(N3CCCCC3)c(C#N)cc2c1	i	40.5	i	i	i	i
Cc1sc2ncnc(NCc3ccco3)c2c1C	45	i	i	i	i	66
O=C1CN=CN=CN1c1ccc(Cl)cc1Cl	i	i	i	i	40	i
COc1cccc(/C=C(/C#N)c2ccc(F)cc2)c1OCc1cccc(C(=O)O)c1	i	i	i	i	i	i
CCOC(=O)c1c(NC(=O)c2c(C(=O)O)cccc2[N+](=O)[O-])sc2c1CCCC2	i	i	nt	nt	i	i
SMILES	PABP polyA inh	PABP1 MLLE inh	PERK inhibitor	eIF4E-4G inh	M18AAP inhibitor	eIF4H inh
O=C(O)CN1C(=O)/C(=C\c2cc(Br)ccc2OCc2ccccc2F)SC1=S	i	i	nt	nt	i	i
CN(C)/C=C(\C#N)C(=O)N/N=C(\CC(=O)C(F)(F)F)c1ccco1	i	i	i	i	30	i
CSc1nc2[nH]ncc2c(=O)n1-c1ccccc1	i	i	i	i	60.5	i
Nc1cnn(C2CCCO2)c(=O)n1 (centres undefined)	i	i	i	i	i	i
COc1ccc(/C=C/C(=O)NC(=S)Nc2ccc(S(=O)(=O)Nc3nccnc3OC)cc2)cc1	i	38.2	i	i	i	i
Cc1nonc1NC(=O)CSc1nc(C23CC4CC(CC(C4)C2)C3)nc2ccccc12	i	i	i	i	i	i
